Results: PMC4336329 (PLoS ONE, 2015)
The campaign covered roughly 310,000 compounds. About 14,000 (4.5%) showed an effect of 50% or more. Effects have a minus sign here. The list comes from a sample in which strong results are over-represented; it also holds similar structures and randomly drawn compounds.

biological target: human ether-à-go-go-related gene (hERG) potassium channel (human, UniProt Q12809); assay: primary screen, population patch clamp on CHO cells stably expressing hERG; higher = less effect of the substance
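Also: peak tail current of the secondary pulse compared with the same well before compound.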

Sequence of human ether-à-go-go-related gene (hERG) potassium channel (Q12809 whole entry, looked up): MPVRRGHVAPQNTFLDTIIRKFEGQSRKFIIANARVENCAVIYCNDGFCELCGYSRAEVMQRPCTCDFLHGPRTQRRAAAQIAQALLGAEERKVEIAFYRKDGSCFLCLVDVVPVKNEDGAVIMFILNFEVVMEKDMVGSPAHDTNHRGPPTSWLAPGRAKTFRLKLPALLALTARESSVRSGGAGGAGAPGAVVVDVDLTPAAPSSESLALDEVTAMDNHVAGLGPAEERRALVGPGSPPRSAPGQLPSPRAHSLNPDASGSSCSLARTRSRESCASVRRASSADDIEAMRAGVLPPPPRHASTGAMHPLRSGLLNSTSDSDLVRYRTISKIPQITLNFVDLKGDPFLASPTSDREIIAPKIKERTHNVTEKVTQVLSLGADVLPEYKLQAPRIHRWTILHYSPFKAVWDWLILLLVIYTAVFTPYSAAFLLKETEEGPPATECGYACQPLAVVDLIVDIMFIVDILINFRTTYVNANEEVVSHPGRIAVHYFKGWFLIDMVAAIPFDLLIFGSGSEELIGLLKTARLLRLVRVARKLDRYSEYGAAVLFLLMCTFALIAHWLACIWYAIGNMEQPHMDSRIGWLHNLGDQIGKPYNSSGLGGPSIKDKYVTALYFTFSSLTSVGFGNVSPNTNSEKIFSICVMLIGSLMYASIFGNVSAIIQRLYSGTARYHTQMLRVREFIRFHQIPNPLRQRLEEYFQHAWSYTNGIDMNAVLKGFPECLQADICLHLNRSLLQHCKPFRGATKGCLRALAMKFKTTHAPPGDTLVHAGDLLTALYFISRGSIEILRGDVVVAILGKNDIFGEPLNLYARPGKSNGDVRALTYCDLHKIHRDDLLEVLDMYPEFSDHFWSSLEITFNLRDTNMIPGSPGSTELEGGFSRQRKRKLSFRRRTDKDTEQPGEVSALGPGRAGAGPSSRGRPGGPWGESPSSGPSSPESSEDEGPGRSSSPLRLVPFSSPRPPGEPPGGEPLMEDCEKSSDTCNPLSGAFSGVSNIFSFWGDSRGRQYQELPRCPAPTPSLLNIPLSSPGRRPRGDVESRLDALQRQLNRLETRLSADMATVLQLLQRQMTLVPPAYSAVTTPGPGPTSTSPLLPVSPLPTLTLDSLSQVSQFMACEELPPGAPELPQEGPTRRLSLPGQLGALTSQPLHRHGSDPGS

Compound	hERG current change (%, negative = inhibition) at 10uM [%]
O=C1CN(C(=O)c2cc3ccccc3oc2=O)C(c2ccccc2)c2cc(F)ccc2N1 (centres unmarked)	-33.9
Cc1n[nH]c(=O)c2c(NC(=O)CSc3nc4ccccc4c(=O)n3-c3ccc(OC(F)F)cc3)oc(C)c12	-59.2
COc1ccc(CCNC2CCCCC2)cc1.O=C(O)C(=O)O	-15.9
CC(=O)NC1(c2cccc(F)c2)CCN(CC(=O)NC(C)C)CC1	9.55
O=S(=O)(NCc1cccs1)c1ccc(Br)s1	2.07
COC(=O)c1ccc(-c2noc(CN(Cc3ccncc3)CC3CCCO3)n2)cc1 (centres unmarked)	-28.5
C=CCn1c(O)c(C(C)=NCCc2ccccc2)c(=O)[nH]c1=O	-14.7
Cc1ccc(S(=O)(=O)Oc2ccc(/C=C3\N=C(c4cccc(C)c4)OC3=O)cc2)cc1	1.5
Oc1c(C(Nc2cccc(C(F)(F)F)c2)c2ccncc2)ccc2cccnc12 (centres unmarked)	12.3
O=C(CN(C(=O)c1csnn1)c1ccccc1)NCCc1ccccc1	-15
CCOC(=O)Cn1c(=O)c2c(nc(N3CCCCC3)n2Cc2ccccc2)n(C)c1=O	-40.4
COc1ccccc1N1CCN(CCCC(=O)c2ccc(F)cc2)CC1	-71.7
CC1(C)CC(NC(=O)c2ccc(-c3ccc([N+](=O)[O-])cc3)o2)CC(C)(C)N1	-49
O=C(NCCCN1CCOCC1)c1ccc(CSCc2cccc(Cl)c2)o1	-64.4
Cc1ccccc1C(=O)Nc1nnc(-c2cccnc2)o1	18.4
O=C(Nc1ccc([N+](=O)[O-])cc1)Nc1nc(-c2ccc(Cl)s2)cs1	25.7
CCC1CCC/C1=N\NC(=O)c1ccccc1Cl (centres unmarked)	19.2
NC(=O)c1ccsc1NC(=O)COC(=O)C1=NNC(=O)CC1	8.28
OCCC1CN(Cc2ccon2)CCN1Cc1ccc(F)c(F)c1 (centres unmarked)	-13.9
COC(=O)c1ccc2nc(NC(=O)C3CC3)sc2c1	14
CCOC(=O)c1cnc2ccccc2c1NCc1ccco1	-56.9

Compound	hERG current change (%, negative = inhibition) at 10uM [%]
CN(C)CCNC(=O)Nc1ccc(Cl)c(Cl)c1	-23.4
C=CCNc1nc(Nc2ccc([N+](=O)[O-])cc2)nc(OC)n1	-14.1
CC(=O)Nc1ccc(NC(=O)Cn2c(CC(=O)N3CCCC3)nc3ccccc32)cc1	9
CCOc1ccc(CN2CCNC(=O)C2CC(=O)O)cc1 (centres unmarked)	11.1
O=C(OCc1ccccn1)C1CCN(C(=O)c2ccc(Cl)cc2)CC1	-36
O=C1NC(=O)/C(=C\c2ccc(OCc3cnc(Cl)s3)cc2)S1	19.9
CCOC(=O)/C=C/c1cnn(-c2ccccc2)c1	3
CCN(CC(=O)NCc1ccc(Cl)cc1)C(=O)C(C)Sc1ccccc1 (centres unmarked)	-33.8
CCc1ccc(OCC(=O)NNC(=O)c2cc(S(=O)(=O)N(C)C)ccc2N2CCCC2)cc1	-23.4
CC(C)C(=O)Nc1cccc(NC(=O)c2cccc(F)c2)c1	5.16
O=C(COC(=O)Cc1cn2ccsc2n1)NCc1ccc2c(c1)OCO2	-15.2
CCOC(=O)c1cnc2c(C)cccc2c1Nc1cccc(C(=O)O)c1.Cl	-8.37
CCC1CCc2sc(C(=O)NCC3CCCO3)cc2C1 (centres unmarked)	-12.1
Cc1ccc(C(=O)NCCN2CCOCC2)cc1	12
CC(=O)N1CCC2(CC1)C/C(=N\NC(=S)Nc1ccccc1C)c1cc(O)ccc1O2	-61.1
CC(NCc1cc(Br)ccc1OCC(=O)NCc1ccccc1)c1ccccc1.Cl (centres unmarked)	-59.6
COc1ccc(CN2CCN(CC3CC3)CC2CCO)cc1C (centres unmarked)	-0.194
Cc1cc(NC(=S)NC(=O)c2ccco2)c2ccccc2n1	-1.51
Cc1noc(C)c1S(=O)(=O)Nc1ccc(C(=O)N2CCN(c3cccc(Cl)c3)CC2)cc1	-4.16
CC1(C)CC(=O)C(N=Nc2ccc(OC(F)F)cc2)=C(O)C1	-57.6
